Here are results for seven sequences from paper PMC7862700, “An all-to-all approach to the identification of sequence-specific readers for epigenetic DNA modifications on cytosine”.

Assay in all cases: DAPPL (digital affinity profiling via proximity ligation, sequencing); 10 mM Tris-HCl pH 7.5, 50 mM NaCl, 1 mM DTT, 4% glycerol, room temperature, 30 min; GST-TFs on glutathione beads, 16-mer random dsDNA library, 0.1% formaldehyde crosslink after washing; high values mean tight binding
Holding throughout (conditions): protein: recombinant; tags: N-terminal GST; dsDNA, one strand shown

The target of one assay is T1, FLI1 (Homo sapiens, UniProt Q01543 1-452).
T1 sequence: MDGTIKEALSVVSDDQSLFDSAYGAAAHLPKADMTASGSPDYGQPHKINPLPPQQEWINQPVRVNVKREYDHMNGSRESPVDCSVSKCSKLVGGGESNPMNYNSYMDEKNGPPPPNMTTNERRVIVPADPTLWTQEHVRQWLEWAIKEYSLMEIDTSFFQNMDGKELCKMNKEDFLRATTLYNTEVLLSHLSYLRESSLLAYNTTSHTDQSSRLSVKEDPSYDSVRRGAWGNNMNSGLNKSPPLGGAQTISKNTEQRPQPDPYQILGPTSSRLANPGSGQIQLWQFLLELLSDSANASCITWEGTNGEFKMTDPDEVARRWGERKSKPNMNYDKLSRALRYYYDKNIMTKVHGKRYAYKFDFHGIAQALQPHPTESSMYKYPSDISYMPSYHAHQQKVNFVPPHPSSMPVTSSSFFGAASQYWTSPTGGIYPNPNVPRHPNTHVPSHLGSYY
A digest of the protocol: (§1)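 Binding signal is given per hexamer as its read frequency for a factor divided by its frequency in the tag-only sample. GST-fused human transcription factors were expressed in yeast, captured on glutathione beads, barcoded with DNA and pooled with that sample, then incubated with 200 nmole of a 16-mer random double-stranded DNA library in Tris/NaCl/DTT/glycerol buffer for 30 min at room temperature. The pools were then washed, crosslinked, proximity-ligated, amplified by PCR and sequenced on an Illumina NextSeq500.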

A further assay deals with T2, ELK1 (Homo sapiens, UniProt P19419 1-428).
T2 sequence: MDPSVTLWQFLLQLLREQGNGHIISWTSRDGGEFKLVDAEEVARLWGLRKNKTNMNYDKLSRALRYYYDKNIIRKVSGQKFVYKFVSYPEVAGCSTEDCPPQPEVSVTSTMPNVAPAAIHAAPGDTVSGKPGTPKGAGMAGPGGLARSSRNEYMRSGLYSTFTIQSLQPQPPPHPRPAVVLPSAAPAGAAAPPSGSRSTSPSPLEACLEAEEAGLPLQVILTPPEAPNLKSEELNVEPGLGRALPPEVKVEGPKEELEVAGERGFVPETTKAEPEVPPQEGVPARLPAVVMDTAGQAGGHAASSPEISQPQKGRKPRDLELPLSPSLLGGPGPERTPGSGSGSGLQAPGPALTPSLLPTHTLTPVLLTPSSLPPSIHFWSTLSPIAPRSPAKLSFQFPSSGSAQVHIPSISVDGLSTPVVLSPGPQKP
A digest of the protocol: as §1

In another assay the target is T3, GABPA (Homo sapiens, UniProt Q06546 1-454).
T3 sequence: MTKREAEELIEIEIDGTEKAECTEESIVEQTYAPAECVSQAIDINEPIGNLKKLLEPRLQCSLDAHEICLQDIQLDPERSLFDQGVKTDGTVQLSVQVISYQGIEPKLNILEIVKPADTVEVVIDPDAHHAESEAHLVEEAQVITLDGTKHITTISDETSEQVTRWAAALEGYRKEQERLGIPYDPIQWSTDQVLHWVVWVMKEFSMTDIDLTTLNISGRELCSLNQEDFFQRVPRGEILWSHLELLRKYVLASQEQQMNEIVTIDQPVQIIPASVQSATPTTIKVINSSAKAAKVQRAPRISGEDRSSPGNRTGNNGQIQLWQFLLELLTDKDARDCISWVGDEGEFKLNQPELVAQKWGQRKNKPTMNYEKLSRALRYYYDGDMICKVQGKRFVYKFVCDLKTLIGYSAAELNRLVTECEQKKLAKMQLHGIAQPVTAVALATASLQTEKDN
A digest of the protocol: as §1

Another assay has as its target T4, ERG (Homo sapiens, UniProt P11308 1-479).
T4 sequence: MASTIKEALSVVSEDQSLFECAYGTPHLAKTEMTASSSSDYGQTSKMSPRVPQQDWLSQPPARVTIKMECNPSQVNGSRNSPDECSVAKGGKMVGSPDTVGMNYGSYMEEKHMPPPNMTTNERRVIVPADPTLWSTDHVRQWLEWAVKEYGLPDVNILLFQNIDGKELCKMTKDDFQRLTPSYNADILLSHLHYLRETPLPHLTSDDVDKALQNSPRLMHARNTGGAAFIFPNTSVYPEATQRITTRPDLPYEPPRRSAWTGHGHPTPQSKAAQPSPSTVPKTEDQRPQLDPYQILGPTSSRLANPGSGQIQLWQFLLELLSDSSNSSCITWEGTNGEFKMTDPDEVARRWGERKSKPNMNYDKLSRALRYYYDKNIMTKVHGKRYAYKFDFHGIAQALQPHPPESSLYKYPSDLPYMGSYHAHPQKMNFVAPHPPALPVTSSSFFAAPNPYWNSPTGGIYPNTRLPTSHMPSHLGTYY
Summed up: as §1

The next assay concerns the target ELF1 (Homo sapiens, UniProt P32519 1-619). A digest of the protocol: as §1
Another assay has as its target T5, EHF (Homo sapiens, UniProt Q9NZC4 1-300).
T5 sequence: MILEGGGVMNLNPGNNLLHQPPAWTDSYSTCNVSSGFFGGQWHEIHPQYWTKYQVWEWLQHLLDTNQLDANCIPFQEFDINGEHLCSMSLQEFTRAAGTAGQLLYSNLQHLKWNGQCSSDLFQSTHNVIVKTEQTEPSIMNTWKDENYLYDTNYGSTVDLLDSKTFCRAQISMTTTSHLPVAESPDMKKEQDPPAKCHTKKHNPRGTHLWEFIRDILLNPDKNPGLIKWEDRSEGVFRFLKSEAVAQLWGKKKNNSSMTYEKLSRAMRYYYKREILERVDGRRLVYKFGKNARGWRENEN
A digest of the protocol: as §1

A further assay concerns the target SPI1 (Homo sapiens, UniProt P17947 1-270). A digest of the protocol: as §1
In another assay the target is SPIB (Homo sapiens, UniProt Q01892 1-262). A digest of the protocol: as §1
Chain of SPIB (Q01892 whole entry): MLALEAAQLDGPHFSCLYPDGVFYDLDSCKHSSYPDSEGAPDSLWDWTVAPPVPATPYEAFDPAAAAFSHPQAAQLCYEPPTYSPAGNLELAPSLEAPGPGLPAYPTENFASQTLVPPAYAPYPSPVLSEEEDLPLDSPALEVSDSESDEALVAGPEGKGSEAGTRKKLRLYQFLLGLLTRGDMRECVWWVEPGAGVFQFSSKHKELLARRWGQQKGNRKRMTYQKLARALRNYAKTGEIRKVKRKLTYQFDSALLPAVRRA
The target in a further assay is T6, ELK3 (Homo sapiens, UniProt P41970 1-407).
T6 sequence: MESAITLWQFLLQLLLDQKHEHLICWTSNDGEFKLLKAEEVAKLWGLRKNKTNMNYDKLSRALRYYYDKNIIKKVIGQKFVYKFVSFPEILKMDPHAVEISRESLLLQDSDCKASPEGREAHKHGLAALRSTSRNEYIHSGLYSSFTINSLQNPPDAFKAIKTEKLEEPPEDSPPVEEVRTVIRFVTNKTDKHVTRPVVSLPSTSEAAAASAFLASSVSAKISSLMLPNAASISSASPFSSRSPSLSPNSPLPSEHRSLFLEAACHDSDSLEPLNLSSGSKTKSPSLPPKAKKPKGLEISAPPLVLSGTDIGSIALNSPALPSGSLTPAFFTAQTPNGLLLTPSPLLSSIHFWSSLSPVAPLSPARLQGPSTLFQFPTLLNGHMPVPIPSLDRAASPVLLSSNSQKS
Summed up: as §1

Chain of ELF1 (P32519 whole entry): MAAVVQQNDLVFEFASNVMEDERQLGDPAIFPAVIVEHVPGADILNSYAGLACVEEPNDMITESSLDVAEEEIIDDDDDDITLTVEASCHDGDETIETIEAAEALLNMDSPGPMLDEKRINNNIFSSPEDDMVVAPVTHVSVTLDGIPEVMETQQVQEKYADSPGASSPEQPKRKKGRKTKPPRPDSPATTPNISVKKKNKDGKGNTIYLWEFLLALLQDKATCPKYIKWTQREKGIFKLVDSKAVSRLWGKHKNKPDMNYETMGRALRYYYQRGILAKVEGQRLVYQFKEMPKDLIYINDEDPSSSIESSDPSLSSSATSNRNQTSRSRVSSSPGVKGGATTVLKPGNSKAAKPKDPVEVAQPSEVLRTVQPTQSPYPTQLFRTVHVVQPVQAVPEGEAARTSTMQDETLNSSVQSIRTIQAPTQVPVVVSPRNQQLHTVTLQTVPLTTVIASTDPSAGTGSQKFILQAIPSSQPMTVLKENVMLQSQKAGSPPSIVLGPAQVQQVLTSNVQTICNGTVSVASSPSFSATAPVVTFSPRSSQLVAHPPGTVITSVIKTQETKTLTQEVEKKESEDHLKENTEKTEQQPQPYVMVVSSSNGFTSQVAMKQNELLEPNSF

Regarding CGATTA, the binding signal was 1.15 fold enrichment (6-mer frequency, TF over GST control) with FLI1; 1.07 fold enrichment (6-mer frequency, TF over GST control) with ELK1; 1.17 fold enrichment (6-mer frequency, TF over GST control) with GABPA; 1.16 fold enrichment (6-mer frequency, TF over GST control) with ERG; 1.15 fold enrichment (6-mer frequency, TF over GST control) with ELF1; 1.11 fold enrichment (6-mer frequency, TF over GST control) with EHF. Further, the binding signal with SPI1 is 1.09 fold enrichment (6-mer frequency, TF over GST control); in the assay with SPIB it was 1.13 fold enrichment (6-mer frequency, TF over GST control); with ELK3 it was 1.19 fold enrichment (6-mer frequency, TF over GST control).
With TAAGAT, the binding signal in the assay with FLI1 is 1.17 fold enrichment (6-mer frequency, TF over GST control); with ELK1, 1.26 fold enrichment (6-mer frequency, TF over GST control); with GABPA, 1.19 fold enrichment (6-mer frequency, TF over GST control); with ERG, 1.21 fold enrichment (6-mer frequency, TF over GST control); with ELF1, 1.24 fold enrichment (6-mer frequency, TF over GST control); with EHF, 1.3 fold enrichment (6-mer frequency, TF over GST control). Besides, the binding signal with SPI1 is 1.21 fold enrichment (6-mer frequency, TF over GST control); in the assay with SPIB, 1.31 fold enrichment (6-mer frequency, TF over GST control); with ELK3, 1.2 fold enrichment (6-mer frequency, TF over GST control).
As to ACTTTT, the binding signal is 1.43 fold enrichment (6-mer frequency, TF over GST control) with FLI1; 1.32 fold enrichment (6-mer frequency, TF over GST control) with ELK1; 1.34 fold enrichment (6-mer frequency, TF over GST control) in the assay with GABPA; 1.21 fold enrichment (6-mer frequency, TF over GST control) with ERG; 1.21 fold enrichment (6-mer frequency, TF over GST control) in the assay with ELF1; 1.21 fold enrichment (6-mer frequency, TF over GST control) in the assay with EHF. The binding signal with SPI1 was 1.26 fold enrichment (6-mer frequency, TF over GST control); with SPIB, 1.34 fold enrichment (6-mer frequency, TF over GST control); in the assay with ELK3 it was 1.14 fold enrichment (6-mer frequency, TF over GST control).
Consider TCGACC, for which the binding signal with FLI1 was 1.28 fold enrichment (6-mer frequency, TF over GST control); in the assay with ELK1 it was 1.32 fold enrichment (6-mer frequency, TF over GST control); with GABPA it was 1.4 fold enrichment (6-mer frequency, TF over GST control); in the assay with ERG it was 1.27 fold enrichment (6-mer frequency, TF over GST control); with ELF1, 1.29 fold enrichment (6-mer frequency, TF over GST control); with EHF it was 1.23 fold enrichment (6-mer frequency, TF over GST control). For the same sequence, the binding signal was 1.29 fold enrichment (6-mer frequency, TF over GST control) with SPI1; 1.28 fold enrichment (6-mer frequency, TF over GST control) with SPIB; 1.35 fold enrichment (6-mer frequency, TF over GST control) in the assay with ELK3.
Consider GATGTA, for which the binding signal with FLI1 is 1.29 fold enrichment (6-mer frequency, TF over GST control); with ELK1 it was 1.46 fold enrichment (6-mer frequency, TF over GST control); with GABPA, 1.21 fold enrichment (6-mer frequency, TF over GST control); with ERG it was 1.27 fold enrichment (6-mer frequency, TF over GST control); in the assay with ELF1 it was 1.26 fold enrichment (6-mer frequency, TF over GST control); in the assay with EHF it was 1.38 fold enrichment (6-mer frequency, TF over GST control). The binding signal was 1.3 fold enrichment (6-mer frequency, TF over GST control) with SPI1; 1.31 fold enrichment (6-mer frequency, TF over GST control) with SPIB; 1.35 fold enrichment (6-mer frequency, TF over GST control) with ELK3.
With TTTGAA, the binding signal with FLI1 was 1.22 fold enrichment (6-mer frequency, TF over GST control); in the assay with ELK1 it was 1.09 fold enrichment (6-mer frequency, TF over GST control); with GABPA it was 1.2 fold enrichment (6-mer frequency, TF over GST control); with ERG it was 1.21 fold enrichment (6-mer frequency, TF over GST control); in the assay with ELF1, 1.23 fold enrichment (6-mer frequency, TF over GST control); with EHF, 1.24 fold enrichment (6-mer frequency, TF over GST control). Moreover, the binding signal in the assay with SPI1 was 1.2 fold enrichment (6-mer frequency, TF over GST control); with SPIB, 1.2 fold enrichment (6-mer frequency, TF over GST control); in the assay with ELK3 it was 1.17 fold enrichment (6-mer frequency, TF over GST control).
For the sequence CCCCAA, the binding signal with FLI1 was 1.1 fold enrichment (6-mer frequency, TF over GST control); with ELK1, 1.16 fold enrichment (6-mer frequency, TF over GST control); with GABPA it was 1.16 fold enrichment (6-mer frequency, TF over GST control); with ERG, 1.18 fold enrichment (6-mer frequency, TF over GST control); with ELF1, 1.19 fold enrichment (6-mer frequency, TF over GST control); in the assay with EHF, 1.23 fold enrichment (6-mer frequency, TF over GST control). Also, the binding signal in the assay with SPI1 is 1.2 fold enrichment (6-mer frequency, TF over GST control); with SPIB, 1.07 fold enrichment (6-mer frequency, TF over GST control); in the assay with ELK3, 1.09 fold enrichment (6-mer frequency, TF over GST control).
